Screening results deposited in PubChem BioAssay by Sanford-Burnham Center for Chemical Genomics.
Only a selection was taken, and hits are over-represented in it overall.
DUSP3 inh: VHR1 phosphatase inhibitors, primary screen, biochemical, colorimetric, HTS; Dual specificity protein phosphatase 3 (Homo sapiens), P51452; recombinant VHR phosphatase, colorimetric substrate read-out; inhibition, % at 20 µM; 50,000 tested, 0.7% active; AID 1992, 2009; in the data active = inhibition above about 60%
Target sequence (P51452 whole entry, looked up): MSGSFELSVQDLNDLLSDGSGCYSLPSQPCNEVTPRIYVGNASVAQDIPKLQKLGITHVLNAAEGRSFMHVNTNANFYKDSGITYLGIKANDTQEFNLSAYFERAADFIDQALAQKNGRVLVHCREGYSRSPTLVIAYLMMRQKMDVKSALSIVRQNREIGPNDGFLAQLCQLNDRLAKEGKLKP
* marks the source's active call; other numbers are inactive results.

SMILES	DUSP3 inh
CCOC(=O)C1=C(C)N=c2s/c(=C\c3ccc4ccccc4n3)c(=O)n2C1c1ccccc1 (centres undefined)	-1
COc1ccc(S(=O)(=O)N=C2C=CC(=NS(=O)(=O)c3ccc(OC)cc3)C=C2)cc1	10
COc1ccc(/C=C2\SC(N3CCCCCC3)=NC2=O)cc1OC	9
COc1ccc(C2C3C(=O)N(c4ccc(Br)cc4)C(=O)C3N3CCCN23)cc1 (centres undefined)	2
O=C1C2C3C=CC(C2C(=O)N1C1CCCCC1)C1C(=O)N(C2CCCCC2)C(=O)C31 (centres undefined)	106*
CC1(C)CC(=O)C2=C(C1)Nc1ccccc1NC2c1coc2ccccc2c1=O (centres undefined)	3
O=C(Nc1cccc(Br)c1)c1ccc(Cl)c([N+](=O)[O-])c1	28
CCOc1ccc(N2Cc3ccccc3C2)cc1	-7
CCOC(=O)c1c(-c2ccc(OC)c(OC)c2)csc1N	98*
N#CC(C#N)=Cc1ccc(-c2ccc3c(c2)COC3=O)o1	99
O=C(Nc1ccc(Cl)c(Cl)c1)C1C2/C=C\CCCCC21 (centres undefined)	-14
O=C1NC(=O)N(c2ccc(Cl)cc2)C(=O)/C1=C/c1ccc(F)cc1	-15
CCC1=NN2C(=N)/C(=C/c3ccc(-c4ccc(F)c(Cl)c4)o3)C(=O)N=C2S1	-34
O=C1CC(c2ccccc2)CC2=C1C(c1cccc(Cl)c1Cl)Nc1ccccc1N2 (centres undefined)	2
O=C(Nc1cccc2ccccc12)C1(c2ccccc2)CCOCC1	-19
CCCC1=NN2C(=N)/C(=C/c3ccc(OCc4ccc(F)cc4)c(OCC)c3)C(=O)N=C2S1	100*
Cc1ccc(N(CC(=O)NC2CCCC2)S(=O)(=O)c2ccccc2)cc1	1
CC(C)(C)c1ccc(S(=O)(=O)N/N=C/c2ccc3c(c2)OCO3)cc1	111*
O=C(O)COc1ccc(-c2ccccc2)cc1	-13
COC(=O)C1=C(C)N=c2s/c(=C\c3cccc([N+](=O)[O-])c3)c(=O)n2C1c1ccc(OC)cc1 (centres undefined)	-12
CCOC(=O)C1=NNC2C(=O)N(c3cccc(Br)c3)C(=O)C12 (centres undefined)	-20
CC(C)c1ccc(N2C(=O)NC(=O)/C(=C/c3cccc([N+](=O)[O-])c3)C2=O)cc1	6
O=C1NC(=O)N(c2ccc(Cl)cc2)C(=O)/C1=C\c1ccc(N2CCCC2)cc1	70*
Cc1nc(-c2ccccc2)sc1C(=O)NCc1ccccc1	-14
CN1C(=O)/C(=C\c2cc(Cl)ccc2OCc2ccc(F)cc2)SC1=S	-14
SMILES	DUSP3 inh
Cc1ccc(C(=O)Nc2ncccc2Cl)cc1C	4
O=C(COc1ccc(Cl)cc1Br)NNC(=O)c1ccccc1O	-2
COC(=O)c1ccc(C(=O)OC)c(NC(=O)C(C(C)C)N2C(=O)c3ccccc3C2=O)c1 (centres undefined)	-2
Cc1ccc(-c2csc(N)c2C(=O)OC(C)C)cc1	52
CCOc1cc(/C=C2\SC(N3CCN(C4=NC(=O)/C(=C\c5ccc(O)c(OCC)c5)S4)CC3)=NC2=O)ccc1O	88*
O=C1C2C3C=CC(C2C(=O)N1Cc1ccccc1)C1C(=O)N(Cc2ccccc2)C(=O)C31 (centres undefined)	5
COc1ccc(N(CC(=O)Nc2cccc(C(F)(F)F)c2)S(C)(=O)=O)c(OC)c1	-12
CCOC(=O)c1c(NC(=O)c2ccc(C)c([N+](=O)[O-])c2)sc(C(=O)Nc2ccccc2OC)c1C	116*
O=C(Oc1cc(-c2ccccc2)c2oc(=O)sc2c1)c1ccc([N+](=O)[O-])cc1	0
c1ccc2c(N3CCCCC3)c3ccccc3nc2c1	15
O=C(COc1ccc(Cl)cc1)N1CCN(C(=O)COc2ccc3ccccc3c2)CC1	2
O=C1CC(c2ccccc2)CC2=C1C(c1ccco1)Nc1ccccc1N2 (centres undefined)	7
Cc1ccc(N(CC(=O)NC2CCCC2)S(=O)(=O)c2ccc(F)cc2)cc1	-35
O=C(O)C1Nc2ccc3ccccc3c2C2C=CCC12 (centres undefined)	92*
Fc1cccc(Cl)c1/C=N/Nc1nc2ccccc2s1	-12
O=C(Nc1ccc(Cl)cc1)c1ccccc1[N+](=O)[O-]	-12
O=C1NC(=S)N(c2ccccc2)C(=O)/C1=C/c1ccco1	67*
N#C/C(=C/c1ccc(Sc2ccccc2)o1)C(=O)NCc1ccccc1	-9
Cc1ccc(-n2c(O)c(/C=C3\C=Nc4ccccc43)c(=O)[nH]c2=S)cc1	64*
CCCC1=NN2C(=N)/C(=C/c3ccc(-c4ccc(Cl)cc4Cl)o3)C(=O)N=C2S1	10
O=C(Nc1ccccc1)N1CCN(Cc2ccc3c(c2)OCO3)CC1	101*
O=C(Nc1ccccc1-c1nc2ccccc2[nH]1)c1ccc([N+](=O)[O-])cc1	-81
O=C(Nc1cccc2c1CCCC2)c1ccc(Br)cc1	-4
Cc1c(C=O)c2ccccc2n1Cc1ccccc1Cl	-4
Cc1ccc(C2=C/C(=C\c3cc([N+](=O)[O-])ccc3Cl)C(=O)O2)cc1	7
SMILES	DUSP3 inh
Cc1ccccc1N1C(=O)NC(=O)/C(=C/c2cn(CC(=O)Nc3ccccc3)c3ccccc23)C1=O	85*
COc1ccc(/C=C/C(=O)CC(=O)C(Cl)(Cl)Cl)cc1	106
CCOc1ccc(N2C(=O)NC(=O)/C(=C\c3ccc(C)o3)C2=O)cc1	0
OCc1nc2ccccc2n1Cc1ccc2ccccc2c1	14
Cc1noc2c1/C(=N\O)CC(c1ccccc1)C2 (centres undefined)	-6
CCOc1ccccc1NC(=O)c1c(NC(=O)c2ccccc2F)sc2c1CCC(C)C2 (centres undefined)	-10
O=C(CSc1nc2ccc(N3C(=O)c4ccccc4C3=O)cc2s1)Nc1cccc([N+](=O)[O-])c1	47
O=C1NN(c2ccccc2)C(=O)/C1=C/c1ccc(Br)o1	32
CCOC(=O)C1=C(C)NC(C)=C(C(=O)OC)C1c1ccc(Cl)cc1 (centres undefined)	-15
O=C(Nc1ccccc1)C1C2/C=C\CCCCC21 (centres undefined)	100*
Cc1ccc(-c2csc(N)c2C(=O)OC(C)C)cc1C	84*
Cc1c(Cl)cccc1NC(=O)C1(C)CC2c3ccccc3C1c1ccccc12 (centres undefined)	79*
COc1ccc(-c2nnc(NC(=O)c3ccc(Cl)cc3)s2)cc1	7
COc1ccc(/C=C2\SC(=S)N(CCS(=O)(=O)O)C2=O)cc1	67*
CCOC(=O)c1c(NC(=O)c2cccc(OC)c2)sc(C(=O)Nc2ccccc2OC)c1C	1
CCc1ccc(-c2nnc(-c3ccccc3Cl)o2)cc1	-5
Cc1ccc(N2NC(=O)/C(=C/c3cc([N+](=O)[O-])ccc3Cl)C2=O)cc1C	64*
COc1ccc(/C=C/C(=O)c2ccc3c(c2)OCCO3)c(OC)c1	-17
CCCOC(=O)c1ccc(NC(=O)/C=C\C(=O)O)cc1	6
CCCC1=NN2C(=N)/C(=C/c3ccc(-c4ccc([N+](=O)[O-])cc4Br)o3)C(=O)N=C2S1	111*
CC(C)c1ccccc1OCCCNC(C)(C)C	-10
O=C(COc1ccccc1Cl)Nc1nc(-c2ccccc2)cs1	-8
Cc1cc(C(=O)O)ccc1-n1c(C)ccc1C	58
Cc1ccc(/C=N/N=C2\NC(=O)C(C)S2)cc1 (centres undefined)	-1
CC(C)C1S/C(=N/N=C/c2ccc(O)cc2)NC1=O (centres undefined)	93*
CCC(C)OC(=O)C1=C(C)NC2=C(C(=O)CCC2)C1c1ccc(OC)c(OCc2ccccc2)c1 (centres undefined)	4
O=C(N/N=C/c1cccc(Cl)c1)c1ccncc1	-14
O=C1CC(c2ccccc2)CC2=C1C(c1ccc(-c3ccccc3)cc1)Nc1ccccc1N2 (centres undefined)	4
